Data on six compounds can be found in PubChem BioAssay (NCATS).

Experiment [1] has as its target Alpha-galactosidase A (Homo sapiens) (UniProt P06280). Put plainly: Counterscreen for Glucocerebrosidase Inhibitors: qHTS Assay for Human alpha-Galactosidase at pH 4.5 (AID 992). Note: 0% is about no effect. The essentials:
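Enzyme at 2 nM final was combined with compound (0.7 nM to 77 uM) and 80 uM 4-methylumbelliferyl alpha-D-galactopyranoside in 50 mM citric acid, 0.005% Tween-20, pH 4.5. After 20 min at room temperature, fluorescence was read (Ex 365/Em 440 nm); AC50 came from Hill fits.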
Background: Counterscreens check selectivity or assay interference.

Experiment [2] deals with alpha-glucosidase (Oryza sativa, rice) (UniProt Q653V4). Put plainly: Counterscreen for Glucocerebrosidase Inhibitors: qHTS Assay for Rice alpha-Glucosidase at pH 5.0 (AID 997).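 Note: 0% = full activity with enzyme and -100% = basal without enzyme.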 The essentials:
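Rice alpha-glucosidase (4 nM final) with 400 uM 4-methylumbelliferyl-alpha-D-glucopyranoside in citrate buffer pH 5.0, 20 min at room temperature, stopped at pH 10; fluorescence 365/440 nm, compounds 0.7 nM–77 uM, AC50 from Hill fits.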

Experiment [3] is described as follows: Validation of Assay for Modulators of Lamin A Splicing (AID 1459; active = well fitted curve in the direction sought with a large enough effect in the signal ratio; the % refers to the signal ratio;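 note: cells exposed to compound for two days before reading; 0% is about no effect; ratio rise marks activators and ratio drop marks inhibitors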). The essentials:
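Dual-reporter HeLa S3 line (lamin A-EGFP minigene, DsRed2) treated with compounds 48 hrs, 0.5% DMSO final. Endpoint: EGFP/DsRed2 total intensity ratio from laser-scanning microplate cytometry.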

Experiment [4] in a line: qHTS Assay for Lipid Storage Modulators (AID 1519; calls by dose curve). The following applies: Drosophila S3 cells, BODIPY lipid droplet/cell ratio, laser cytometry, cells loaded with oleic acid. In a few lines:
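Cells seeded at 5,000 per well were treated with compounds over a concentration series and loaded with oleic acid (400 uM, as added). Lipid droplet fluorescence (488 nm excitation, 500-530 nm channel) was read by laser-scanning cytometry and normalized to 20 uM Triacsin C.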

Experiment [5] concerns the target DNA repair nuclease/redox regulator APEX1 (Homo sapiens) (UniProt P27695). The experiment in a line: qHTS Validation Assay for Inhibitors of the Human Apurinic/apyrimidinic Endonuclease 1 (APE1) (AID 1705;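 note: TAMRA fluorescence gain over two minutes as APE1 cuts a quenched THF abasic duplex; % is set by controls: 0 for no effect and ±100 for the full control effect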). The essentials: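 Substrate: 50 nM final fluorophore/quencher THF-abasic duplex. Enzyme preincubated with compounds 15 min, RT. Progress derived from fluorescence difference, third minus first kinetic read.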

For experiment [6], the target named is Endonuclease 4 (Escherichia coli (strain K12)) (UniProt P0A6C1). Put plainly: Counterscreen for APE1 Inhibitors: qHTS Validation Assay for Inhibitors of Endonuclease IV (AID 1708). Note: % is set by controls: 0 for no effect and ±100 for the full control effect. The essentials: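 qHTS concentration-response format; LOPAC1280 tested under APE1-screen conditions. 2 nM enzyme, 15 min compound preincubation at RT, then 50 nM TAMRA/BHQ-2 abasic substrate; kinetic fluorescence read, three reads at 60 s intervals.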

Experiment [7] in a line: qHTS for differential inhibitors of proliferation of Plasmodium falciparum line 7G8 (AID 1815).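 For activity change, negative = inhibition: plate controls were vehicle wells for no effect and reference inhibitor wells for full effect.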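 Note: parasite growth measured after three days of incubation.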 Note: potency is the fitted concentration of half-maximal effect.
Experiment [8] can be described thus: qHTS for differential inhibitors of proliferation of Plasmodium falciparum line GB4 (AID 1816).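 For activity change, negative = inhibition: 0% = vehicle DMSO and -100% = reference inhibitor.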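 Note: parasite growth measured after 72 h incubation.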 Note: potency is the fitted concentration of half-maximal effect. The following applies: Potency: Plasmodium falciparum GB4 proliferation inhibition. (In qHTS, concentration-response curves come from the screen itself.)
Experiment [9] can be described thus: qHTS for differential inhibitors of proliferation of Plasmodium falciparum line 3D7 (AID 1876). Note: potency is the fitted concentration of half-maximal effect.
The nature of experiment [10]: qHTS for differential inhibitors of proliferation of Plasmodium falciparum line W2 (AID 1883).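 For activity change, negative = inhibition: 0% = vehicle wells and -100% = control inhibitor wells.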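 Note: parasites grown with compound for 72 h before lysis and staining.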 Note: potency is the fitted concentration of half-maximal effect. The note with it: Potency: Plasmodium falciparum W2 proliferation inhibition.
The nature of experiment [11]: qHTS for differential inhibitors of proliferation of Plasmodium falciparum line HB3 (AID 1886).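 For activity change, negative = inhibition: plate controls were vehicle for no effect and reference inhibitor for full effect.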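 Note: parasites grown with compound for 72 h before SYBR Green readout.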 Note: potency is the fitted concentration of half-maximal effect. The following applies: Potency: Plasmodium falciparum HB3 proliferation inhibition.
Experiment [12] has as its target ATP-dependent DNA helicase Q1 (Homo sapiens) (UniProt P46063). The experiment in a line: qHTS Validation Assay for Inhibitors of RecQ-Like Dna Helicase 1 (RECQ1) (AID 2353).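 Note: plate controls were DMSO vehicle for no effect and enzyme-free control for full effect.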 The essentials:
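50 nM RECQ1T1 preincubated 15 min with compound in Tris pH 8.0 buffer with MgCl2, DTT, Tween-20 and 2.5 ug/ml poly(dI-dC); started with 200 nM TAMRA/BHQ-2 forked duplex and 2 mM ATP. Unwinding read as fluorescence (525/598 nm), two reads 2 h apart.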

The nature of experiment [13]: Cell Viability - LYMP1-002 - Assay at 24 hr (AID 993). Note: % is set by controls: 0 for no effect and ±100 for the full control effect. The essentials:
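Human lymphoblastoid LYMP1-002 cells (2500/well) treated 24 h at 37 °C; viability as intracellular ATP by CellTiter-Glo luminescence. Tetraoctylammonium bromide as positive control; AC50 from Hill-equation fits of qHTS concentration-response.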

Experiment [14] is described as follows: Cell Viability - LYMP1-002 - Assay at 40 hr (AID 994).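 Note: 0% = DMSO only and full inhibition = 92 µM tetraoctylammonium bromide; nearly all actives have a fitted effect of over 60% in size.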 The essentials: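 LYMP1-002 human lymphoblastoid cells (2500/well, complete medium) were treated with compounds for 40 hr at 37 C. Intracellular ATP was measured by CellTiter-Glo luminescence, and AC50 values came from Hill-equation fits of concentration-response data; tetraoctylammonium bromide was the positive control.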

Experiment [15] can be described thus: qHTS for differential inhibitors of proliferation of Plasmodium falciparum line D10 (AID 1877).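 Note: parasites grown with compound for 72 h before DNA staining; plate controls were vehicle wells for no effect and reference inhibitor wells for full effect.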
Experiment [16] can be described thus: qHTS for differential inhibitors of proliferation of Plasmodium falciparum line Dd2 (AID 1882).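 Note: plate controls were DMSO vehicle for no effect and 0.29 µM artemisinin for full effect; nearly all actives have a fitted effect of over 65% in size.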 The note with it: Potency: Plasmodium falciparum Dd2 proliferation inhibition. The essentials:
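Dd2-infected erythrocytes (0.3% parasitemia, 2.5% hematocrit final) incubated with compound 72 h at 37 C, 5% CO2; lysed with saponin/Triton buffer containing SYBR Green I, incubated overnight in the dark, then read by fluorescence (485/535 nm). Normalized to 0.29 uM artemisinin and DMSO.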

Experiment [17] deals with Ferritin light chain (Equus caballus) (UniProt P02791). The experiment in a line: qHTS Validation Assay for Identification of Novel General Anesthetics (AID 2323). Note: % is set by controls: 0 for no effect and ±100 for the full control effect. In a few lines: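 Normalized fluorescence response, scaled between free 1-AMA and 1-AMA/apoferritin complex, fitted to a four-parameter Hill equation for concentration-effect values. Binding mix: 10 uM horse-spleen apoferritin, 50% saturated 1-AMA in PBS; read 380/535 nm after 10 min.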

[18] abbreviates: measured here: cell count channel max response.
Where [19] appears, read: measured here: lipid channel max response.

SMILES strings stand for the structures. Several values for one entry are separate records, joined by “and”; a condition that tells them apart may be missing. Identical values can stand only once. Records with an inconclusive call do not appear. Activity calls are given as the source filed them. Unless noted, calls come from the whole dose curve; as a rule, active = well fitted curve in the direction sought with a large enough effect; inconclusive = small, poorly fitted or top-dose-only effect, or another doubt; inactive = no such curve, though single readings can be large; an effect the other way counts as inactive or inconclusive.

DNA repair nuclease/redox regulator APEX1 (Homo sapiens), sequence (P27695 whole entry, looked up): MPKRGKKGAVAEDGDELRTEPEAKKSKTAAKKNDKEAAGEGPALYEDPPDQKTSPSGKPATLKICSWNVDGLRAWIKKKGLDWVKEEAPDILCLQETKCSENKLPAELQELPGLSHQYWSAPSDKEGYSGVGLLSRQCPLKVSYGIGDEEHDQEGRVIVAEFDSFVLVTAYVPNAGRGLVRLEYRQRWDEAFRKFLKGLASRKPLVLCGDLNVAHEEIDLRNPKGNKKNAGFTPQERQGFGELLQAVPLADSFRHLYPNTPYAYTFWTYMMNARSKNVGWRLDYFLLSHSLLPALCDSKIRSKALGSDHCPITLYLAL
Alpha-galactosidase A (Homo sapiens), sequence (P06280 whole entry, looked up): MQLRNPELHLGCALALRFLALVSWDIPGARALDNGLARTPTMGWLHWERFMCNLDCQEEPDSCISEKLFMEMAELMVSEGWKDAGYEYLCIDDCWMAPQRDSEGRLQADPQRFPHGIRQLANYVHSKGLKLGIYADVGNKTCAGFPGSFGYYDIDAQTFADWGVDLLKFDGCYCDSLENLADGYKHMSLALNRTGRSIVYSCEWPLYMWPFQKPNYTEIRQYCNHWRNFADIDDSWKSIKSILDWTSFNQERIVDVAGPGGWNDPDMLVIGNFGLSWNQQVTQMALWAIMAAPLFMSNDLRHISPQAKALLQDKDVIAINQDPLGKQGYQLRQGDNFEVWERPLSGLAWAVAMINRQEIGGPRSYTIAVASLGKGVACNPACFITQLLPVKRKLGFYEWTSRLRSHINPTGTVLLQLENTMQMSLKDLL
ATP-dependent DNA helicase Q1 (Homo sapiens), sequence (P46063 whole entry, looked up): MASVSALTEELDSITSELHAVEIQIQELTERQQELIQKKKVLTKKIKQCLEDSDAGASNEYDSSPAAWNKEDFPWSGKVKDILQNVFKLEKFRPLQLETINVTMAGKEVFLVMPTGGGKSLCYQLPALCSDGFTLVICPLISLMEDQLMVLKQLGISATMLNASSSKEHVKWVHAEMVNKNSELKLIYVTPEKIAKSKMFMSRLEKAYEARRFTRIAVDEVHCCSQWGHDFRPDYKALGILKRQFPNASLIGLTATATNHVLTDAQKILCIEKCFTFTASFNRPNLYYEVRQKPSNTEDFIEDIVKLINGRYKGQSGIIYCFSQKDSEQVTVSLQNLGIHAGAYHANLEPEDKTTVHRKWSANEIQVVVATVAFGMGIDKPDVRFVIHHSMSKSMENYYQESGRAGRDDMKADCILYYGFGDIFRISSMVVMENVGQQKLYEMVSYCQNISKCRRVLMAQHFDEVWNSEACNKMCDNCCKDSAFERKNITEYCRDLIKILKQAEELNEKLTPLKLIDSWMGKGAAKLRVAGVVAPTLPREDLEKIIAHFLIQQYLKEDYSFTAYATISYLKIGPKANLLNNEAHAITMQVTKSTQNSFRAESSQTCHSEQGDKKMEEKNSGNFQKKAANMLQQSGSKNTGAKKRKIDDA
Ferritin light chain (Equus caballus), sequence (P02791 2-175 limits assumed): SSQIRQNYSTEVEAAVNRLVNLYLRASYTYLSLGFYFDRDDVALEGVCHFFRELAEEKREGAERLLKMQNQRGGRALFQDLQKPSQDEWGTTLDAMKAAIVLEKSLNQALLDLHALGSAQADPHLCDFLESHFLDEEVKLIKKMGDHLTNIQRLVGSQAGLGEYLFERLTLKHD

With `Clc1ccc(Cn2c(CN3CCCC3)nc3ccccc32)cc1`, the compound was called inactive in experiment [1], in experiment [2], in experiment [3], in experiment [5], in experiment [6] and in [12]. Also, the activity change, negative = inhibition in experiment [4] (at 25.7 µM (top of the series)) is -4.13% (inactive). Besides, the max response in experiment [4] (setting [18]) is -8.03%; in experiment [4] (setting [19]) it was -12.8%. Further, the Potency in experiment [7] is 7.08 µM (active); in [8], 10 µM (active); in [9] it was 11.2 µM (active); in [10], 5.62 µM (active); in experiment [11], 11.2 µM (active).

Regarding `COc1ccc(-c2coc3cc(O)cc(O)c3c2=O)cc1`, the activity change, negative = inhibition in experiment [4] (at 57.5 µM (top of the series)) was 4.62% (inactive) and -2.47% (inactive). For the same compound, the max response in [4] (setting [18]) is -4.41% and 15.8%; in [4] (setting [19]), 0.883% and 14.1%.

For `CC(C)[C@H](CO)Nc1nc(Nc2ccc(C(=O)O)c(Cl)c2)c2ncn(C(C)C)c2n1`, the activity change, negative = inhibition in experiment [4] (at 57.5 µM (top of the series)) is 6.65% (inactive). The max response was determined as 12.5% in [4] (setting [18]) and 19.1% in experiment [4] (setting [19]).

On to `CC(=O)c1ccc(S(=O)(=O)NC(=O)NC2CCCCC2)cc1`, for which the compound was classed as inactive in [1], in [2], in [5], in experiment [6], in [17] and in [12]. In addition, the Potency result in experiment [13], in experiment [14], in experiment [7], in experiment [8], in experiment [9] and in [15] was “inactive” each time. Also, the Potency entry in experiment [16], in [10] and in experiment [11] was “inactive” throughout. The activity change, negative = inhibition in experiment [4] (at 25.7 µM (top of the series)) was -0.412% (inactive); in experiment [4] (at 57.5 µM (top of the series)), 2.09% (inactive). The max response in [4] (setting [18]) was -7.61% and -6.03%; in experiment [4] (setting [19]), -6.16% and -3.34%.

In the case of `CCN1CCC[C@H]1CNC(=O)c1cc(S(N)(=O)=O)ccc1OC`, the result in experiment [1], in experiment [2], in experiment [5], in [6], in experiment [17] and in [12] was inactive. Besides, the activity change, negative = inhibition in experiment [4] (at 25.7 µM (top of the series)) is -2.7% (inactive); in [4] (at 57.5 µM (top of the series)) it was -2.29% (inactive) and -0.529% (inactive). Moreover, the max response is -6.81% and 8.22% and 14.9% in [4] (setting [18]); -10.9% and 9.44% and 14.1% in experiment [4] (setting [19]). Moreover, the Potency entry in experiment [7], in experiment [8], in experiment [9], in experiment [15], in experiment [16] and in experiment [10] was “inactive” throughout. Moreover, the Potency entry in [11] was “inactive”.

As to `c1ccc2c(Cc3c[nH]c4ccccc34)c[nH]c2c1`, the activity change, negative = inhibition in [4] (at 57.5 µM (top of the series)) is 12.9% (inactive). Also, the max response amounted to 7.31% in [4] (setting [18]) and 20.3% in experiment [4] (setting [19]).
